In the supplement of paper PMC10646978:
± gives the standard deviation.

How the values were obtained:
Conditions in all cases: modulator concentration 10 µM
[1] = test system: RAW-Dual (murine macrophage reporter line); assay: NF-kB reporter (SEAP) activity fold change vs agonist alone; higher = enhanced NF-kB activity
Method in brief: (§1)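 In 384-well plates holding 50 000 RAW-Dual murine macrophage reporter cells per well, compound at 10 μM final was pre-incubated for 1 hour at 37 °C, after which a PRR agonist was added overnight. Supernatant SEAP read with QUANTI-Blue at 620 nm absorbance reported NF-κB, and Lucia luciferase read with QUANTI-Luc luminescence reported IRF. Fold change values come from dividing each reporter signal by the mean of agonist-only control wells on the same plate, averaged over replicate plates with propagated errors.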

[2] = test system: RAW-Dual (murine macrophage reporter line); assay: IRF reporter (Lucia luciferase) activity fold change vs agonist alone; higher = enhanced IRF activity
Method in brief: as §1

[3] = test system: RAW-Dual (murine macrophage reporter line); assay: viability score (confluency relative to resting cells, overnight) (fraction); higher = more viable, active = viable (0.7 or more)
Method in brief: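 Confluency was the readout: RAW-Dual macrophages were imaged with IncuCyte after an overnight exposure to compound at 10 μM final. IncuCyte software produced two masks over all imaged wells. The viability score expresses confluency against resting cells, and both masks had to exceed 70% of resting cells for a compound to meet the cutoff.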

[4] = agonist: CpG ODN 1826 0.5 ug/mL

Row | SMILES | NF-kB reporter [1, 4] | NF-kB reporter ([1]; agonist: LPS 0.1 ug/mL) | NF-kB reporter ([1]; agonist: MPLA […]) | IRF reporter ([2]; agonist: 3'3'-cGAMP 10 ug/mL) | IRF reporter ([2]; agonist: LPS 0.1 ug/mL) | IRF reporter ([2]; agonist: MPLA […]) | viability score [3]
1 | NCCCC(=O)O | 1.18 ± 0.28 | 0.974 ± 0.1 | 1.01 ± 0.083 | 0.981 ± 0.04 | 1.3 ± 0.19 | 1.3 ± 0.14 | 0.995 (active)
2 | Cc1nccn1CC1CCc2c(c3ccccc3n2C)C1=O.Cl (stereo not given) | 0.82 ± 0.2 | 0.909 ± 0.28 | 0.84 ± 0.047 | 0.889 ± 0.051 | 1.19 ± 0.23 | 1.22 ± 0.33 | 0.638 (inactive)
3 | CC(C)(C)c1ccc(C(=O)CCCN2CCC(OC(c3ccccc3)c3ccccc3)CC2)cc1 | 0.99 ± 0.25 | 1.05 ± 0.081 | 1.02 ± 0.073 | 0.646 ± 0.024 | 1.18 ± 0.23 | 1.21 ± 0.13 | 1 (active)
4 | Cc1ccc(C(=O)N2N=C(c3ccc(Cl)cc3)CC2(O)C(F)(F)F)o1 (stereo not given) | 0.721 ± 0.06 | 0.82 ± 0.054 | 0.974 ± 0.097 | 0.975 ± 0.06 | 1.33 ± 0.077 | 1.42 ± 0.16 | 1 (active)
5 | CC(C)N1CCN(c2ccc(OC[C@H]3CO[C@](Cn4cncn4)(c4ccc(Cl)cc4Cl)O3)cc2)CC1 | 1.04 ± 0.078 | 1.15 ± 0.077 | 1.08 ± 0.027 | 0.832 ± 0.048 | 1.05 ± 0.042 | 1.02 ± 0.11 | 0.997 (active)
6 | COc1c(OC)c2occc2c2oc(=O)ccc12 | 1.14 ± 0.32 | 0.86 ± 0.083 | 0.941 ± 0.059 | 0.551 ± 0.018 | 0.586 ± 0.17 | 0.67 ± 0.07 | 0.968 (active)
7 | O=Cc1cn(CCOc2ccc(Br)cc2)c2ccccc12 | 1.25 ± 0.13 | 1.06 ± 0.054 | 1.59 ± 0.22 | 0.684 ± 0.033 | 0.674 ± 0.043 | 0.67 ± 0.085 | 0.977 (active)
8 | CC1CC(C)CN(C(=O)CSc2nnc(Cc3ccccc3)o2)C1 (stereo not given) | 0.917 ± 0.048 | 1.06 ± 0.091 | 0.879 ± 0.11 | 1.01 ± 0.071 | 0.944 ± 0.093 | 0.858 ± 0.34 | 0.981 (active)
9 | Nc1ncnc2c1ncn2[C@@H]1O[C@H](CO)[C@@H](O)[C@@H]1O.O | 1.09 ± 0.064 | 1.02 ± 0.065 | 0.997 ± 0.058 | 0.714 ± 0.026 | 1.04 ± 0.13 | 1.18 ± 0.14 | 0.991 (active)
10 | C=C1CCC(NS(=O)(=O)c2ccc(-c3coc(C)n3)cc2)CC1 | 1.04 ± 0.056 | 1.15 ± 0.091 | 1.14 ± 0.062 | 1.22 ± 0.062 | 1.14 ± 0.11 | 1.2 ± 0.17 | 0.834 (active)
11 | C=CCN1C(=O)C(=C2SC(=S)N(C)C2=O)c2ccccc21 | 0.76 ± 0.072 | 0.833 ± 0.085 | 1.03 ± 0.12 | 0.971 ± 0.05 | 1.33 ± 0.078 | 1.42 ± 0.15 | 0.997 (active)
12 | CC(=O)NC(c1ccccc1)c1c(OC(=O)COc2ccccc2)ccc2ccccc12 (stereo not given) | 0.73 ± 0.062 | 0.878 ± 0.049 | 0.714 ± 0.044 | 1.24 ± 0.062 | 0.987 ± 0.08 | 0.948 ± 0.12 | 1.01 (active)
13 | CS(=O)(=O)N(CC(=O)NC1CC1)c1cccc2ccccc12 | 1.04 ± 0.095 | 1.01 ± 0.12 | 0.901 ± 0.056 | 1 ± 0.039 | 1.59 ± 0.35 | 1.16 ± 0.17 | 1.01 (active)
14 | COc1ccc(NC(=O)Cc2cn(Cc3ccccc3)c3ccccc23)cc1OC | 0.629 ± 0.035 | 1.2 ± 0.096 | 1.57 ± 0.13 | 0.701 ± 0.032 | 1.24 ± 0.27 | 1.39 ± 0.4 | 0.96 (active)
15 | Cn1ncc(Cl)c1-c1cc(C(=O)N[C@H](CN)Cc2cccc(F)c2)sc1Cl | 0.833 ± 0.2 | 1.54 ± 0.11 | 1.64 ± 0.17 | 0.69 ± 0.026 | 1.55 ± 0.21 | 1.79 ± 0.33 | 0.647 (inactive)
16 | CCOc1ccc(CC(=O)N2C3C=CCC2CC3)cc1 (stereo not given) | 0.942 ± 0.1 | 1.09 ± 0.1 | 1.01 ± 0.061 | 1.02 ± 0.047 | 1.22 ± 0.16 | 1.31 ± 0.47 | 0.971 (active)
17 | CN1CCN2c3ccccc3Cc3ccccc3C2C1.Cl (stereo not given) | 1 ± 0.14 | 1.07 ± 0.34 | 0.835 ± 0.058 | 0.68 ± 0.032 | 1.32 ± 0.3 | 1.2 ± 0.13 | 0.307 (inactive)
18 | O=C(CN(c1cc(Cl)cc(Cl)c1)S(=O)(=O)c1ccccc1)N1CCCCCC1 | 1.06 ± 0.13 | 1.13 ± 0.1 | 1.13 ± 0.068 | 0.943 ± 0.14 | 0.991 ± 0.062 | 0.875 ± 0.057 | 0.996 (active)
19 | CCN1CC(CCN2CCOCC2)C(c2ccccc2)(c2ccccc2)C1=O.Cl.O (stereo not given) | 1 ± 0.15 | 1.19 ± 0.24 | 1.79 ± 0.72 | 0.919 ± 0.028 | 1.37 ± 0.43 | 1.03 ± 0.083 | 1 (active)
20 | Cc1cc(C(O)CCNC(=O)COc2cccc3c2OC(C)(C)C3)c(C)o1 (stereo not given) | 1.04 ± 0.099 | 1.01 ± 0.15 | 1.01 ± 0.055 | 0.883 ± 0.038 | 0.992 ± 0.051 | 0.94 ± 0.13 | 1 (active)
21 | CC(C)(C)C(=O)OCOP(=O)(COCCn1cnc2c(N)ncnc21)OCOC(=O)C(C)(C)C | 1.69 ± 0.25 | 1.36 ± 0.11 | 1.65 ± 0.1 | 1.81 ± 0.096 | 5.89 ± 0.5 | 3.2 ± 0.43 | 0.788 (active)
22 | CCc1ccc2oc(-c3ccc(NC(=O)c4ccc(C)c([N+](=O)[O-])c4)cc3)nc2c1 | 1.02 ± 0.08 | 1.04 ± 0.059 | 0.931 ± 0.089 | 1 ± 0.025 | 1.6 ± 0.22 | 1.33 ± 0.16 | 1.01 (active)
23 | Cc1ccc(Nc2ccc(NC(=O)C(C)C)cc2)nn1 | 0.988 ± 0.042 | 0.993 ± 0.082 | 1.11 ± 0.07 | 1.05 ± 0.048 | 1.2 ± 0.26 | 1.29 ± 0.44 | 0.981 (active)
24 | O=C(NCc1cccc(Cl)c1)c1cnc2n(c1=O)CCS2 | 1.03 ± 0.11 | 1.02 ± 0.1 | 0.974 ± 0.054 | 0.976 ± 0.035 | 1.04 ± 0.054 | 1.09 ± 0.19 | 0.999 (active)
25 | CCOc1ccc(C=Nc2cccc3ncccc23)cc1 | 0.971 ± 0.084 | 1.02 ± 0.067 | 0.958 ± 0.077 | 0.424 ± 0.019 | 1.15 ± 0.11 | 0.979 ± 0.095 | 1 (active)
